About 2,500 (0.83%) of roughly 300,000 compounds were called active. Shown is part of a subset that was picked to be rich in actives. A number with no mark means an inactive call. No stated cut-off is given here; in the data, active means inhibition above about 60%; inconclusive means no clear call, values can overlap the other calls; inactive means below that.
assay: 5' untranslated region of α-synuclein, MLPCN primary screen (AID 1813); conditions: alpha-synuclein 5'UTR reporter, inhibitor activity; active compounds read high; tested at 7.5 µM;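 further: H4 neuroglioblastoma cells stably carrying SNCA 5'UTR luciferase fusion; 0% = DMSO wells and 100% = positive control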

Compound	inhibition
CN(CC(=O)Nc1c(Cl)cccc1Cl)C(=O)c1ccncc1	8.69%
COC(=O)C1=C(C)NC(=O)CC1c1ccccc1OC (stereo not drawn)	2.02%
CN(C)CCCN(C(=O)c1ccc(S(=O)(=O)N2CCCCCC2)cc1)c1nc2ccc(Br)cc2s1	75.3% (active)
CCCOc1ccc(C(=O)C(CCC(CNCC)C(=O)c2ccc(OCCC)cc2)CNCC)cc1 (stereo not drawn)	107% (active)
CC(N)C12CC3CC(CC(O)(C3)C1)C2 (stereo not drawn)	11.6%
N#C/C(=C\c1cccnc1)C(=O)Nc1ccc(SC(F)F)cc1	1.4%
NC(=O)CCC(NS(=O)(=O)c1ccc(Cl)cc1)C(=O)NCc1ccccc1Cl (stereo not drawn)	-12.6%
CCOC(=O)N1CCN(S(=O)(=O)c2ccc(Br)cc2)CC1	-14.3%
Nc1nonc1-c1nc2ccccc2n1Cc1ccc(F)cc1	49%
O=S(=O)(c1ccc(-c2ccccc2)cc1)N1CCCC1	1.66%
CCOc1cc(N2CCOCC2)c(OCC)cc1NC(=O)COc1cccc(Cl)c1	9.4%
C/C(=N\NC(=O)Cc1ccc(Br)cc1)c1cccnc1	30.5%
Cc1ccc(OCC(=O)Nc2ccccc2Sc2ccc(Cl)cc2)c([N+](=O)[O-])n1	4.28%
CCN(CC)S(=O)(=O)c1ccc(N2CCCC2)c(NS(=O)(=O)c2cccs2)c1	-11.1%
O=C(O)C1CCCCC1C(=O)N1CCN(S(=O)(=O)c2ccc(F)cc2)CC1 (stereo not drawn)	-5.32%
CCOc1ccc(C2C(C(=O)NC)=C(C)Nc3nc4ccccc4n32)cc1OC (stereo not drawn)	10.1%
CCCOc1cccc(C(=O)Nc2nnn(CCC)n2)c1	-87.6%
Cc1nc2ccccc2c(=O)n1-c1ccc(F)c(NC(=O)c2cccs2)c1	9.3%
Cc1ccc(CSCCNC(=O)CN(c2ccc(F)cc2)S(C)(=O)=O)cc1	14.7%
O=[N+]([O-])c1ccc2[nH]c3c(c2c1)CCCC3O (stereo not drawn)	10.7%
CCC(=O)Nc1nc2ccccc2n1Cc1ccccc1C	65.5% (active)
Oc1c(CN2CCN(c3ccc(F)cc3)CC2)cc(Cl)c2cccnc12	69.6% (active)
COc1ccc(N2CCN(C(=O)[C@@H](NC(=O)c3cc(OC)cc(OC)c3)C(C)C)CC2)cc1	5.14%
